Test results published in PMC7862700, “An all-to-all approach to the identification of sequence-specific readers for epigenetic DNA modifications on cytosine”.

Experiments:
Experiment in all cases: DAPPL (digital affinity profiling via proximity ligation, sequencing); 10 mM Tris-HCl pH 7.5, 50 mM NaCl, 1 mM DTT, 4% glycerol, room temperature, 30 min; GST-TFs on glutathione beads, 16-mer random dsDNA library, 0.1% formaldehyde crosslink after washing; high values mean tight binding
Conditions in all cases: protein: recombinant; tags: N-terminal GST; dsDNA, one strand shown
ELK1 = biological target: T1, ELK1 (Homo sapiens, UniProt P19419 1-428)
T1 sequence: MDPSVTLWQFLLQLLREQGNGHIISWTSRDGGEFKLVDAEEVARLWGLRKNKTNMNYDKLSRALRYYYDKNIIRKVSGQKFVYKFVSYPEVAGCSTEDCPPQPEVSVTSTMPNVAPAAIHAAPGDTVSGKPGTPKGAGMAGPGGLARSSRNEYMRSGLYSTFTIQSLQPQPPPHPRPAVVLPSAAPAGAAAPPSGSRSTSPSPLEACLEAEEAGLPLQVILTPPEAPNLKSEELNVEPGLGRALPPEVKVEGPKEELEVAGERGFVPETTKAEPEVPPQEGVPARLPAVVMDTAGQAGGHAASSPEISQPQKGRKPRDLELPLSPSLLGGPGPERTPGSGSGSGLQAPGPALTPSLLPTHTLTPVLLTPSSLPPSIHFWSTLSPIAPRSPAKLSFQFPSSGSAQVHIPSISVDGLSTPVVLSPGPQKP
Procedure, shortened: (§1)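 Pools were built from human transcription factors expressed in yeast as GST fusions, captured on glutathione beads and DNA-barcoded, along with a tag-only sample. Incubation with 200 nmole of a 16-mer random double-stranded DNA library lasted 30 min at room temperature in Tris/NaCl/DTT/glycerol buffer, and was followed by washing, 0.1% formaldehyde crosslinking, proximity ligation, PCR amplification and Illumina NextSeq500 sequencing. Binding signal is the quotient of each hexamer's read frequency for a factor and its frequency for the tag-only sample.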

ERG = biological target: T2, ERG (Homo sapiens, UniProt P11308 1-479)
T2 sequence: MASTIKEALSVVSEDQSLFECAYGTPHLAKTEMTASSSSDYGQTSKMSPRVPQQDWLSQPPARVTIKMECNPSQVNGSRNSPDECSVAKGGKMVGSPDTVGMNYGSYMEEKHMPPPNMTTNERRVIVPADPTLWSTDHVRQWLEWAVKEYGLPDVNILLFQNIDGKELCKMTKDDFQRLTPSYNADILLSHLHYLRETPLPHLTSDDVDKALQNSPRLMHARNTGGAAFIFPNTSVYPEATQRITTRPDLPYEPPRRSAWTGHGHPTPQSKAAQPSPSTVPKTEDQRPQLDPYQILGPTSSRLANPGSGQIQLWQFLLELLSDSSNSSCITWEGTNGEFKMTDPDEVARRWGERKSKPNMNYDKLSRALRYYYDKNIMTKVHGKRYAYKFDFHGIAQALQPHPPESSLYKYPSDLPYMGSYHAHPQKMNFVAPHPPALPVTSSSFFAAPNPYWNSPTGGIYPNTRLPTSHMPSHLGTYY
Procedure, shortened: as §1

ELK3 = biological target: T3, ELK3 (Homo sapiens, UniProt P41970 1-407)
T3 sequence: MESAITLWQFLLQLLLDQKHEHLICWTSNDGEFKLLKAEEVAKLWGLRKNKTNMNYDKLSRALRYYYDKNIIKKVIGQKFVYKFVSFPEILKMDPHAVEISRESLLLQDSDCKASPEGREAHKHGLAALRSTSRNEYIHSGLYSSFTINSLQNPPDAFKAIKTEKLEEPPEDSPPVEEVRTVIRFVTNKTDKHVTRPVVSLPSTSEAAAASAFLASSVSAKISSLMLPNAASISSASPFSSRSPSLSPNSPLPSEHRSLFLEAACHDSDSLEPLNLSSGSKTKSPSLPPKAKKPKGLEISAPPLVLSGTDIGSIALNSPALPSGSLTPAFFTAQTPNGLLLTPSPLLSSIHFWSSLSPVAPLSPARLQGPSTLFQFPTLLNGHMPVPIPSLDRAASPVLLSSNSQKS
Procedure, shortened: as §1

ELK4 = biological target: T4, ELK4 (Homo sapiens, UniProt P28324-2 1-405)
T4 sequence: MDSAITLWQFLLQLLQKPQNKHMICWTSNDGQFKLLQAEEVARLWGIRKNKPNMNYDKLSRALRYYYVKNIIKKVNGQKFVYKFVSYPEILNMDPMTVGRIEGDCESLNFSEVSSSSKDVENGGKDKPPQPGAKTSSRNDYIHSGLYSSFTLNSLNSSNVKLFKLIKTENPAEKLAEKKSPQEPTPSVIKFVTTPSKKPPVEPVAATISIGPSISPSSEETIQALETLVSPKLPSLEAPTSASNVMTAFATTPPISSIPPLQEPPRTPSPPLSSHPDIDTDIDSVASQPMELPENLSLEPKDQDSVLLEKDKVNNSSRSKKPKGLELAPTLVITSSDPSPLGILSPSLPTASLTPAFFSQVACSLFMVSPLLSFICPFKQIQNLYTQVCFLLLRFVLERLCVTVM
Procedure, shortened: as §1

ETV2 = biological target: T5, ETV2 (Homo sapiens, UniProt O00321 1-342)
T5 sequence: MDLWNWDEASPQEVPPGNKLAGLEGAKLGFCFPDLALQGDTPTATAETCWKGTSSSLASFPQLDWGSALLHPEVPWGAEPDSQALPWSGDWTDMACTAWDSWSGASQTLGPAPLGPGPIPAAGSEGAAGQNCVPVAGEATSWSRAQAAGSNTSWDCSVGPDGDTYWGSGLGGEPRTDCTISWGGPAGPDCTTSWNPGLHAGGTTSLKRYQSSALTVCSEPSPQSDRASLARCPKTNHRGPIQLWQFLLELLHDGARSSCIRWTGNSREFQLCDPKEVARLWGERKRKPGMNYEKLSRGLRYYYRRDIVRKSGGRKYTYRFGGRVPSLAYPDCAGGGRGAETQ
Procedure, shortened: as §1

ELF3 = biological target: T6, ELF3 (Homo sapiens, UniProt P78545 1-371)
T6 sequence: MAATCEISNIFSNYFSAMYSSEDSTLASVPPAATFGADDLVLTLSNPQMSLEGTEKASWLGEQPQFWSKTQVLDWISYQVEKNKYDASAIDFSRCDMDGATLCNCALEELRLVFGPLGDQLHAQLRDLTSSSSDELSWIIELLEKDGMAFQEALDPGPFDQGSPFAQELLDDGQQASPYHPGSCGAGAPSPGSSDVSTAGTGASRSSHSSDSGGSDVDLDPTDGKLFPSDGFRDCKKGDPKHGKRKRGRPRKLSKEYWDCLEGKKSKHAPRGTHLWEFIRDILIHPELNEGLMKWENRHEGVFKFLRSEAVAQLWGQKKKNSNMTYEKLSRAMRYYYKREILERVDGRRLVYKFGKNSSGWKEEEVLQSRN
Procedure, shortened: as §1

CRX = CRX (Homo sapiens, UniProt O43186 1-299)
Chain of CRX (O43186 whole entry): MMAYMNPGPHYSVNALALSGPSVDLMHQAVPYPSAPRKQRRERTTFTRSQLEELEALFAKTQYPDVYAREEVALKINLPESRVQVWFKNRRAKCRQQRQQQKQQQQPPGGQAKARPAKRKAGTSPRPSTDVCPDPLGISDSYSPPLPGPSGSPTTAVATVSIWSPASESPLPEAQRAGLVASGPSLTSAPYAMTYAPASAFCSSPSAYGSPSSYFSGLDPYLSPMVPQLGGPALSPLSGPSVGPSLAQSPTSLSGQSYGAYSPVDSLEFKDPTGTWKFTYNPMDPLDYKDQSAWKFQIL
Procedure, shortened: as §1

ERF = biological target: T7, ERF (Homo sapiens, UniProt P50548 1-548)
T7 sequence: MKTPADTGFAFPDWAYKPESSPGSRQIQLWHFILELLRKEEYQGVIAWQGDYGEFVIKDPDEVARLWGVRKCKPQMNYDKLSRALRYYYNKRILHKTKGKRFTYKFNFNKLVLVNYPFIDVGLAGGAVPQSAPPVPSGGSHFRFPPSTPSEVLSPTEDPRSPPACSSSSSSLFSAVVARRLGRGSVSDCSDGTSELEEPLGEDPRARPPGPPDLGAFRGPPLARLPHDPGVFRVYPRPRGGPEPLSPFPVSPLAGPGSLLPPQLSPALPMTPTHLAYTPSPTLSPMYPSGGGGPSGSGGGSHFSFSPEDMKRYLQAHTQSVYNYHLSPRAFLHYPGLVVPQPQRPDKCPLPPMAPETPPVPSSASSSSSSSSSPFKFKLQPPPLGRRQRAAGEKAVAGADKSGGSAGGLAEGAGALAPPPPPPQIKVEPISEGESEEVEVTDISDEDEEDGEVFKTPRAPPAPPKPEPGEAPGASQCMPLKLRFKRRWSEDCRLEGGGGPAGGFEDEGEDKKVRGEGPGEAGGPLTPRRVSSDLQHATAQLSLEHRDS
Procedure, shortened: as §1

SPDEF = biological target: T8, SPDEF (Homo sapiens, UniProt O95238 1-335)
T8 sequence: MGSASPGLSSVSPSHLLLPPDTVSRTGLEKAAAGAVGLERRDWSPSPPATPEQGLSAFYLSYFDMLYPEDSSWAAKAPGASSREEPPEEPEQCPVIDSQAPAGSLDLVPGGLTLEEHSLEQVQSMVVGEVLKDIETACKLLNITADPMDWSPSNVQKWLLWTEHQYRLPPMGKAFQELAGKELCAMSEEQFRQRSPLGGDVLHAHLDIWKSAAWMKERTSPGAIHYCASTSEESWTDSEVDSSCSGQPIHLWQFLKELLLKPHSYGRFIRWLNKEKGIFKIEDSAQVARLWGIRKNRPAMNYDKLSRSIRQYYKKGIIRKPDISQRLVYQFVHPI
Procedure, shortened: as §1

SPIB = SPIB (Homo sapiens, UniProt Q01892 1-262)
Chain of SPIB (Q01892 whole entry): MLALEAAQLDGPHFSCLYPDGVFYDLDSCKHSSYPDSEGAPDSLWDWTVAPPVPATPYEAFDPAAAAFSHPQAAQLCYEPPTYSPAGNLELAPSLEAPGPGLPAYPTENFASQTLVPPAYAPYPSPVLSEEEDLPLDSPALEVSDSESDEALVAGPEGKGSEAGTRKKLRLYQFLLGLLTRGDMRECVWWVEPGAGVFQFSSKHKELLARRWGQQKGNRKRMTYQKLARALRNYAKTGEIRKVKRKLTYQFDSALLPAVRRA
Procedure, shortened: as §1

ETV3L = biological target: T9, ETV3L (Homo sapiens, UniProt Q6ZN32 1-361)
T9 sequence: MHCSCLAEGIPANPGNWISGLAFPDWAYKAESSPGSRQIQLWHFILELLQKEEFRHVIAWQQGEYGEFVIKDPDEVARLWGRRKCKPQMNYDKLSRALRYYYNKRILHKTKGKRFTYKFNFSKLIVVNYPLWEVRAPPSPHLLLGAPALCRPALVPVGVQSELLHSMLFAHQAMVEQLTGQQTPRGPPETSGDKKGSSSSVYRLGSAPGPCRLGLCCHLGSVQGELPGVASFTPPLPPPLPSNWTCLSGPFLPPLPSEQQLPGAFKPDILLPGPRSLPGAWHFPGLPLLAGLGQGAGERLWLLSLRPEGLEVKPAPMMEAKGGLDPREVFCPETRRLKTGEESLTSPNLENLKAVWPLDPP
Procedure, shortened: as §1

ETS2 = biological target: T10, ETS2 (Homo sapiens, UniProt P15036 1-469)
T10 sequence: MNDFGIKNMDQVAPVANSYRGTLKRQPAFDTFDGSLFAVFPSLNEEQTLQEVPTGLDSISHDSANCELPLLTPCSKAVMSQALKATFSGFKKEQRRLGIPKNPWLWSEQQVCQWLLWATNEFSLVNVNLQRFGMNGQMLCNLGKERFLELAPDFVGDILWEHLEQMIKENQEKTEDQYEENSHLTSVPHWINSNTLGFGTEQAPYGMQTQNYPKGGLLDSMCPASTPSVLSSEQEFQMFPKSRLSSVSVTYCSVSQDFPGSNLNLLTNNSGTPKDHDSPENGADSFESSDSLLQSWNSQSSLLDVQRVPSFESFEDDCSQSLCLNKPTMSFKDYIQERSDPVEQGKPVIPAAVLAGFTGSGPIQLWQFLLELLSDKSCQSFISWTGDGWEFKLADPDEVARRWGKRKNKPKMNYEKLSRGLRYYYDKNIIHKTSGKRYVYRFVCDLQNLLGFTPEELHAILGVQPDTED
Procedure, shortened: as §1

For GTGTTA, the binding signal (ELK1) was 1.02 fold enrichment (6-mer frequency, TF over GST control), the binding signal (ERG) was 1.01 fold enrichment (6-mer frequency, TF over GST control) and the binding signal (ELK3) was 1.02 fold enrichment (6-mer frequency, TF over GST control). The binding signal (ELK4) was 1.04 fold enrichment (6-mer frequency, TF over GST control), the binding signal (ETV2) was 1.01 fold enrichment (6-mer frequency, TF over GST control) and the binding signal (ELF3) was 1.15 fold enrichment (6-mer frequency, TF over GST control). For the same sequence, the binding signal (CRX) was 1.11 fold enrichment (6-mer frequency, TF over GST control) and the binding signal (ERF) was 1.06 fold enrichment (6-mer frequency, TF over GST control).

For TGTTAG, the binding signal (ELK4) was 1.13 fold enrichment (6-mer frequency, TF over GST control), the binding signal (ETV2) was 1.03 fold enrichment (6-mer frequency, TF over GST control) and the binding signal (ELF3) was 1 fold enrichment (6-mer frequency, TF over GST control). For the same sequence, the binding signal (SPDEF) was 1.03 fold enrichment (6-mer frequency, TF over GST control).

GTGTTG was tested, and the binding signal (ELK4) was 1.06 fold enrichment (6-mer frequency, TF over GST control) and the binding signal (SPDEF) was 1.01 fold enrichment (6-mer frequency, TF over GST control).

With ACGCGT the binding signal (ERG) was 1 fold enrichment (6-mer frequency, TF over GST control), the binding signal (SPIB) was 1.04 fold enrichment (6-mer frequency, TF over GST control) and the binding signal (ELK4) was 1.1 fold enrichment (6-mer frequency, TF over GST control). For the same sequence, the binding signal (ETV3L) was 1.02 fold enrichment (6-mer frequency, TF over GST control) and the binding signal (ETS2) was 1.01 fold enrichment (6-mer frequency, TF over GST control).
